The campaign covered roughly 350,000 compounds. About 6,000 (1.7%) were called active. Not shown: some 5% with an inconclusive outcome. The full list was thinned out, with actives kept by preference. A number with no mark means an inactive call. Cut-off read from the data, not from the text of the source: active = CPE inhibition above about 20% (passing the limit was not always enough); inconclusive = no clear call, values can overlap the other calls; tested in BHK-21 cells.
Test: protection of cells from dengue 2 killing – plate reader, single concentration, primary screen (AID 651640);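 note: 0% = median of neutral control wells and 100% = median of positive control wells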
Conditions: DENV2-infected cells, cytopathic effect rescue, at 9.99 µM, active compounds read high

Row | SMILES | CPE inhibition
1 | O=C(N[C@H]1CC[C@@H](CCNS(=O)(=O)c2ccc(Cl)cc2)O[C@H]1CO)c1cccc(F)c1 | -5.79%
2 | COc1ccc(/C=C/C(=O)OCC(=O)NCc2cccs2)cc1OC | -0.984%
3 | CC(C)NC(=O)N(C)C[C@H]1OCCCC[C@H](C)Oc2ccc(NS(=O)(=O)c3cccs3)cc2C(=O)N([C@H](C)CO)C[C@@H]1C | -5.44%
4 | Cc1cc(C(=O)O)ccc1[N+](=O)[O-] | -17.9%
5 | CN(C)CCCNC(=O)C[C@@H]1C=C[C@H](NC(=O)c2ccccc2F)[C@H](CO)O1 | -4.33%
6 | C[C@H](CO)N1C[C@H](C)[C@@H](CN(C)C(=O)Nc2ccc3c(c2)OCO3)Oc2ccc(NC(=O)NC3CCCCC3)cc2CC1=O | 9.47%
7 | COc1ccc2c3c([nH]c2c1)[C@H](CO)N(Cc1ccccc1Cl)CC31CN(C(=O)C2CC2)C1 | 53.5% (active)
8 | CN(C)C(=O)CCc1ccc2c3c([nH]c2c1)[C@]1(CCC2CCCC2)[C@@H](C(=O)N2CCOCC2)C[C@H](CC(=O)NCc2ccco2)C(=O)N1CC3 | -10.7%
9 | CCOC(=O)[C@H]1[C@H]2COc3ccccc3[C@@H]2N2C(=O)CN(Cc3ccccc3)C(=O)[C@@]12C | 95% (active)
10 | O=C(C[C@@H]1CC[C@@H]2[C@H](COC[C@H](O)CN2C(=O)c2ccc3c(c2)OCO3)O1)NC1CCCC1 | -0.397%
11 | CCOC(=O)[C@]12CCCC=C1N(Cc1ccc3c(c1)OCO3)C(=O)[C@H](CC(=O)N1CCN(C(=O)c3ccco3)CC1)C2 | -2.94%
12 | CC(C)c1cn(CC[C@@H]2CC[C@@H](NC(=O)C3CCC3)[C@@H](CO)O2)nn1 | -3.48%
13 | C/C=C/c1ccc2c(c1)O[C@H](CN(C)C(=O)c1ccc3c(c1)OCO3)[C@@H](C)CN([C@H](C)CO)S2(=O)=O | 19.1%
14 | Cc1ccc(S(=O)(=O)Nc2ccc3c(c2)C(=O)N([C@@H](C)CO)C[C@H](C)[C@@H](CN(C)Cc2ccc4c(c2)OCO4)O3)cc1 | 21.2% (active)
15 | C[C@@H]1CN([C@H](C)CO)C(=O)c2cc(N(C)C)ccc2O[C@@H]1CN(C)S(=O)(=O)c1cn(C)cn1 | 70.9% (active)
16 | O=C(NCc1ccccc1Cl)[C@H]1[C@H](CO)[C@H]2Cn3c(cccc3=O)[C@H]2N1C(=O)C1CCC1 | -3.74%
17 | COc1ccc2c3c([nH]c2c1)[C@@H](CO)N(Cc1cc(F)ccc1F)CC31CN(C(=O)C2CCC2)C1 | -7.65%

Row | SMILES | CPE inhibition
18 | O=C(Nc1ccccc1)N1C[C@H]2[C@@H](c3ccccc31)[C@@H](CO)N2Cc1cocn1 | -3.04%
19 | C[C@H]1CN([C@@H](C)CO)S(=O)(=O)c2ccc(-c3cncnc3)cc2O[C@H]1CN(C)Cc1ccncc1 | 35.7% (active)
20 | COCC(=O)Nc1ccc2c(c1)OC[C@@H](C)N(C(=O)c1cnccn1)C[C@H](C)[C@H](OC)CN(C)C2=O | -10.2%
21 | COc1cccc(S(=O)(=O)N[C@H]2CC[C@@H](CC(=O)NCc3ccc(F)cc3)O[C@@H]2CO)c1 | 2.23%
22 | CCCCc1nc2cc(C(=O)N3CCCCC3CCO)ccc2o1 (stereo not drawn) | 6.93%
23 | COc1ccc(-n2nc3c(c2NC(=O)Cc2cccc(C)c2)CS(=O)C3)cc1 (stereo not drawn) | 99.5% (active)
24 | CCCC(=O)Nc1ccc2c(c1)C(=O)N(C)[C@H]1CC[C@@H](CC(=O)NCc3ccccc3)O[C@@H]1CO2 | -7.15%
25 | C/C=C/c1ccc2c(c1)O[C@H](CN(C)C(C)=O)[C@H](C)CN([C@H](C)CO)S2(=O)=O | -7.9%
26 | CO[C@H]1CN(C)C(=O)c2ccc(NC(=O)C3CCOCC3)cc2OC[C@H](C)NC[C@H]1C | -0.477%
27 | COc1ccc(C#Cc2ccc3c(c2)[C@]2(C(=O)N3)[C@H](c3ccccc3OCCO)N3[C@H](c4ccccc4)[C@H](c4ccccc4)OC(=O)[C@H]3[C@@H]2C(=O)N2CCCCCCC2)cc1 | 22.3% (active)
28 | C[C@H]([C@@H](O)[C@@H](O)[C@@H](C)C(C)(C)C)[C@H]1CC[C@H]2C3CC[C@H]4C[C@H](OS(=O)(=O)O)[C@@H](OS(=O)(=O)O)C[C@]4(C)[C@H]3CC[C@]12C (stereo partly drawn) | -2.49%
29 | C[C@@H]1CN([C@H](C)CO)C(=O)c2cc(NC(=O)Nc3ccc(F)cc3)ccc2O[C@@H](C)CCCCO[C@@H]1CN(C)S(=O)(=O)c1cn(C)cn1 | 2.14%
30 | CCC(=O)Nc1ccc2c(c1)C(=O)N(C)C[C@H](OC)[C@H](C)CN(CCC(F)(F)F)[C@H](C)CO2 | -10.4%
31 | COCC(=O)N(C)C[C@H]1Oc2cc(C#CC(C)C)ccc2S(=O)(=O)N([C@H](C)CO)C[C@@H]1C | -1.85%
32 | C[C@H]1CN([C@@H](C)CO)C(=O)c2cccc(NC(=O)Nc3ccccc3)c2O[C@@H]1CN(C)S(=O)(=O)c1ccc(F)cc1 | 13.7%
33 | O=C(C[C@H]1C[C@@H]2c3cc(NC(=O)c4ccc5c(c4)OCO5)ccc3O[C@@H]2[C@@H](CO)O1)NCCN1CCCCC1 | -1.97%

From PubChem BioAssay AID651640 (Broad Institute, 2012)
